# Laboratory results reported in PubChem BioAssay (NCATS).
# Inconclusive results are not listed. Where a call stands in place of a potency, no number is given. The source made the active and inactive calls. The call rests on the fitted dose curve; in most records, active means well fitted curve in the direction sought with a large enough effect; inconclusive means small, poorly fitted or top-dose-only effect, or another doubt; inactive means no such curve, though single readings can be large; an effect the other way counts as inactive or inconclusive.
# Tests used:
# [1] = system: Zika virus NS2B-NS3 protease; experiment: Primary screen GU AMC qHTS for Zika virus inhibitors (AID 1347154); further: nearly all actives have a fitted effect of over 70% in size; further: potency means the concentration at half of the fitted maximal effect
# How it was run: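 Fluorogenic AMC-substrate cleavage by noncovalent NS2B-NS3 protease complex (25 nM, pH 8.0 Tris buffer with Tween 20) followed for 15 minutes at room temperature (~20% conversion). Percent inhibition from ex340/em450 signal change, fitted by 4-parameter Hill equation.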
# [2] = system: Zika virus NS2B-NS3 protease (linked construct); experiment: Confirmatory screen NINDS AMC qHTS for Zika virus inhibitors (AID 1347152); conditions: Purified linked NS2B-NS3, AMC substrate fluorescence; further: potency means the concentration at half of the fitted maximal effect; nearly all actives have a fitted effect of over 70% in size
# How it was run: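 Linked NS2B-NS3 1 nM, Tris pH 8.0/0.01% Tween 20; cpd 15 min RT dark; + Nle-KRR-AMC 10 µM (Km 18.3 µM); read 0 and 15 min, 340/450 nm; %inh vs controls, 4-param Hill.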
# [3] = system: Zika virus NS2B-NS3 protease (unlinked complex); experiment: Confirmatory screen GU AMC qHTS for Zika virus inhibitors (AID 1347153);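 further: enzyme at 25 nM with substrate at 10 µM below its Km of 18.3 µM; potency means the concentration at half of the fitted maximal effect; nearly all actives have a fitted effect of over 70% in size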
# How it was run: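 Unlinked NS2B-NS3 complex (25 nM) in 10 mM Tris-HCl pH 8.0, 0.01% Tween 20 preincubated 15 min with compound, then 10 microM Bz-Nle-KRR-AMC (Km 18.3 µM). Fluorescence change over 15 min, normalized, Hill-fitted.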
# [4] = ZIKV-mCherry secondary qHTS for Zika virus inhibitors (AID 1347158); further: top concentration of the series differs between compounds
# How it was run: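 Percent infection is the share of Hoechst-identified Vero nuclei with mCherry signal above 450 RFU (3 SD over negative controls). Cells were infected with recombinant ZIKV-mCherry at MOI 1 after compound addition and imaged 48–72 h later.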
# [5] = Confirmatory screen NINDS Rhodamine qHTS for Zika virus inhibitors (AID 1347161); further: nearly all actives have a fitted effect of over 60% in size; further: potency means the concentration at half of the fitted maximal effect
# How it was run: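 Enzyme (25 nM, linked NS2B-NS3) was preincubated 15 min with compound in 10 mM Tris-HCl pH 8.0, 0.01% Tween 20. Rhodamine110 substrate (1.5 microM) was then added and fluorescence read at start and after 15 min.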
# [6] = system: Zika virus NS2B-NS3 protease (linked); experiment: 384 well plate NINDS AMC confirmatory qHTS for Zika virus inhibitors (AID 1347163); conditions: Recombinant NS2B-NS3 protease, Ac-VKTGKR-AMC fluorescence; further: potency means the concentration at half of the fitted maximal effect; nearly all actives have a fitted effect of over 50% in size
# How it was run: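 Fluorescence at 355/460 nm was read after 25 minutes of cleavage of 30 microM Ac-VKTGKR-AMC at room temperature, in the dark. Before substrate addition, compounds (up to 1 mM final) sat ~15 minutes with 5, 30 or 60 nM linked protease. Signals were normalized to no-enzyme and no-inhibitor wells.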
# [7] = system: Zika virus NS2B-NS3 protease (linked construct); experiment: 384 well plate NINDS Rhodamine confirmatory qHTS for Zika virus inhibitors (AID 1347164); conditions: rhodamine-110 peptide substrate fluorescence;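 further: fluorescence from protease cleavage of Ac-LKRR-rhodamine 110 substrate; potency means the concentration at half of the fitted maximal effect; nearly all actives have a fitted effect of over 65% in size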
# How it was run: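 Fluorescence read at ex 485 nm/em 538 nm, 25 min after adding 10 microM Ac-LKRR-Rd substrate at room temperature in the dark; signal normalized to no-enzyme and no-inhibitor controls. Enzyme final 5, 30 or 60 nM; compounds, ~15 min preincubation.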
# [8] = Vero cells viability qHTS for Zika virus inhibitors (AID 1347167)
# How it was run: (§1)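 Luminescent ATP readout (CellTiter Glo) after 30 min at 37 degrees C gives viability; cells in DMEM + 4% FBS were treated 24 to 48 hours with compound, following overnight attachment.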
# [9] = HepG2 cells viability qHTS for Zika virus inhibitors (AID 1347168)
# How it was run: as §1
# [10] = Tertiary RLuc qRT-PCR qHTS assay for Zika virus inhibitors (AID 1347169); further: top concentration of the series differs between compounds; nearly all actives have a fitted effect of over 55% in size
# How it was run: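 Luminescence read-out: live-cell Renilla luciferase substrate applied to infected Vero cells, signal measured after 1-1.5 hrs. Cells had received compound before ZIKV-RLuc (Cambodian strain, MOI 1-2) infection and were incubated 48-72 hrs at 37 degrees C.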
# [11] = qHTS of pediatric cancer cell lines to identify multiple opportunities for drug repurposing: Confirmatory screen for OHS-50 cells (AID 1347128);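 further: compound exposure lasted 48 h at 37 degrees C; nearly all actives have a fitted effect of over 55% in size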
# How it was run: (§2)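 Cells (500-1,000/well) rested 5 h, then received compounds for 48 h; metabolically active cells were measured by CellTiter-Glo luminescence. Final concentrations spanned up to 46 µM (MIPE, 11-point) or 0.59 nM-46 µM (NPC, 8-point) in primary screens, 11-point in follow-ups.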
# [12] = qHTS of pediatric cancer cell lines to identify multiple opportunities for drug repurposing: Confirmatory screen for SK-N-SH cells (AID 1347129);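 further: cells exposed to compound for 48 h before viability read; nearly all actives have a fitted effect of over 60% in size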
# How it was run: as §2
# Furin (Homo sapiens) = Furin (Homo sapiens) (UniProt P09958); experiment: Furin counterscreen qHTS for Zika virus inhibitors (AID 1347149); further: potency means the concentration at half of the fitted maximal effect; nearly all actives have a fitted effect of over 70% in size
# How it was run: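 Counterscreen measures cleavage of 2 microM BOC-RVRR-AMC, below its ~15 microM Km, by 5 nM full-length human furin at pH 7.0 after a 15-min compound preincubation. Inhibition derives from the 15-min fluorescence increase at 37C.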
# [13] = OV-KATE Cancer Cell Toxicity qHTS against the NCATS CANVASS Library (AID 1347345)
# How it was run: (§3)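 In this cytotoxicity screen, 1000 cells per well rested 4 hours, then received compound (11 concentrations) for a 72-hour incubation; an ATP-dependent luminescent signal (CellTiter-Glo) was the endpoint.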
# [14] = HPAF-II Cancer Cell Toxicity qHTS against the NCATS CANVASS Library (AID 1347346); further: series mostly up to about 38 µM; nearly all actives have a fitted effect of over 55% in size
# How it was run: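 Cytotoxicity read-out was CellTiter-Glo luminescence after 72 h at 37 degrees C exposure of HPAF-II cells (1000/well) to compounds in an 11-point titration.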
# [15] = UWB1.289 Cancer Cell Toxicity qHTS against the NCATS CANVASS Library (AID 1347347); further: series mostly up to about 38 µM; nearly all actives have a fitted effect of over 60% in size
# How it was run: as §3
# [16] = OV-SAHO Cancer Cell Toxicity qHTS against the NCATS CANVASS Library (AID 1347348); further: series mostly up to about 38 µM; nearly all actives have a fitted effect of over 55% in size
# How it was run: as §3
# [17] = Panc-1005 Cancer Cell Toxicity qHTS against the NCATS CANVASS Library (AID 1347349); further: series mostly up to about 38 µM; nearly all actives have a fitted effect of over 60% in size
# How it was run: as §3
# Furin (Homo sapiens), sequence (P09958 whole entry, looked up): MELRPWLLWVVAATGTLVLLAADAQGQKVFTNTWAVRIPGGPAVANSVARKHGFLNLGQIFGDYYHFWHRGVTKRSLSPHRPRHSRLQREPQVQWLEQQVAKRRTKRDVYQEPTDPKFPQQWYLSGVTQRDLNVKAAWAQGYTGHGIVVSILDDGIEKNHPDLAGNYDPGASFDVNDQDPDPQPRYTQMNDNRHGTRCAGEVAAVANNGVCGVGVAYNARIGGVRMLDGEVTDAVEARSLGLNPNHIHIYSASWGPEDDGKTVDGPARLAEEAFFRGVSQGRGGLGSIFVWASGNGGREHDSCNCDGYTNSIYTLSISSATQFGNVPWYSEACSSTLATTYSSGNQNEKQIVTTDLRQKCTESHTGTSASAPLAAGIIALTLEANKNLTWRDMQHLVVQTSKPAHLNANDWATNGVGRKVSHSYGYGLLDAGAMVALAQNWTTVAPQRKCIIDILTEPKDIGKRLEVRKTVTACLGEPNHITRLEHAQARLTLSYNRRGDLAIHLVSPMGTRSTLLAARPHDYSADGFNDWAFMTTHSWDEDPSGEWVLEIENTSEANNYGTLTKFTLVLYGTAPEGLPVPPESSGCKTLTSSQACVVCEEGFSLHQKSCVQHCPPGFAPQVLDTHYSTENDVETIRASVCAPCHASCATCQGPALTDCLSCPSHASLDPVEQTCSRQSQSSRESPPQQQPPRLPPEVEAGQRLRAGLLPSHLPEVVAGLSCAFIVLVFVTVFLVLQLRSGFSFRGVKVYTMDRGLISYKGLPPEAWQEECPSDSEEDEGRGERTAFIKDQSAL
compound,measurement,setting,value
CC(N)CCCC(C)(C)O (stereo not drawn),Potency,[1],inactive
Cc1ccccc1N=Nc1ccc(N=Nc2c(O)ccc3ccccc23)c(C)c1,Potency,[1],inactive
CCS(=O)(=O)CCn1c([N+](=O)[O-])cnc1C,Potency,[1],inactive
O=C(O)Cc1ccc(CCNS(=O)(=O)c2ccc(Cl)cc2)cc1,Potency,[1],inactive
C[C@@H](N)C(=O)O,Potency,[1],inactive
O=C(O)Cn1c(C(=O)Nc2nc(-c3ccccc3Cl)cs2)cc2ccccc21,Potency,[2],21.5 µM (active)
same,Potency,[3],24.1 µM (active)
same,outcome,[4],inactive
same,Potency,[5],3.93 µM (active)
same,Potency,[6],70.8 µM (active)
same,Potency,[7],28.2 µM (active)
same,outcome,[8],inactive
same,outcome,[9],inactive
same,outcome,[10],inactive
CC(=O)Oc1cccc(C)c1,Potency,[1],inactive
Cc1c(C)c2c(c(C)c1OC(=O)c1cccnc1)CC[C@@](C)(CCC[C@H](C)CCC[C@H](C)CCCC(C)C)O2,Potency,[1],inactive
O=C(O)CNC(=O)c1ccccc1I,Potency,[1],inactive
CCOC(=O)[C@H](CCc1ccccc1)N[C@@H](C)C(=O)N1CCC[C@H]1C(=O)O,Potency,[1],inactive
CCOC(=O)[C@H](CCc1ccccc1)N[C@@H](C)C(=O)N1Cc2cc(OC)c(OC)cc2C[C@H]1C(=O)O,Potency,[1],inactive
O=C(CCBr)N1CCN(C(=O)CCBr)CC1,Potency,[1],inactive
CCN(CC)CCc1nc(-c2ccccc2)no1,Potency,[1],inactive
CC(=O)Nc1cccc(O)c1,Potency,[1],inactive
CC(=O)[C@@]1(O)CC[C@H]2[C@@H]3C[C@H](C)C4=CC(=O)C=C[C@]4(C)[C@@]3(F)[C@@H](O)C[C@@]21C,Potency,[11],inactive
same,Potency,[1],inactive
Cc1[nH]c(C)c(Cl)c(=O)c1Cl,Potency,[1],inactive
COc1cc(O)cc(O)c1,Potency,[1],inactive
O=C(Cn1ccnc1[N+](=O)[O-])NCc1ccccc1,outcome,[12],inactive
same,Potency,[1],inactive
CN1C[C@@H]2C[C@H]1CN2c1cc2c(cc1F)c(=O)c(C(=O)O)cn2C1CC1,Potency,Furin (Homo sapiens),9.41 µM (active)
same,Potency,[2],16.7 µM (active)
same,Potency,[3],16.7 µM (active)
same,Potency,[1],8.82 µM (active)
same,Potency,[5],inactive
same,outcome,[8],inactive
same,outcome,[9],inactive
same,outcome,[10],inactive
COc1ccc(C(=O)NCc2ccc(OCCN(C)C)cc2)cc1OC,Potency,[1],inactive
O=C(/C=C/c1ccccc1)OCc1ccccc1,Potency,[1],inactive
C[C@@H]1O[C@@H](OC[C@H]2O[C@@H](Oc3c(-c4ccc(O)c(O)c4)oc4cc(O)cc(O)c4c3=O)[C@H](O)[C@@H](O)[C@@H]2O)[C@H](O)[C@H](O)[C@H]1O,outcome,[13],inactive
same,outcome,[14],inactive
same,outcome,[15],inactive
same,outcome,[16],inactive
same,outcome,[17],inactive
